Compound activity (PubChem BioAssay)
Hits are enriched below; roughly 19% of the tested compounds scored in any of these assays.
HT1080-NT tox: qHTS for induction of synthetic lethality in tumor cells producing 2HG: qHTS for the HT-1080-NT fibrosarcoma cell line; HT-1080-NT fibrosarcoma viability, CellTiter-Glo ATP luminescence, 48 h; Potency, µM (titrated, usually from 46.1 µM), for the others: at the highest dose activity, negative = less viability, most hits filed as cytotoxic; actives 1.6% (n = 360,000);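 note: NT is the 2HG producing partner of a matched IDH1 knockdown line; potency is the fitted concentration of half-maximal effect; 0% = DMSO-treated cells and -100% = media-only wells without cells; nearly all actives have a fitted effect of over 55% in size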
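A 48-hour cytotoxicity screen used HT-1080-NT cells plated 2 hours before compound delivery. ATP-based CellTiter-Glo luminescence measured viability, normalized to DMSO and no-cell controls.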
DT40 TDP1 no CPT: qHTS for Inhibitors of human tyrosyl-DNA phosphodiesterase 1 (TDP1): qHTS in cells in absence of CPT; actives 15% (n = 420,000); DT40 Tdp1-/- hTDP1 cells, no CPT, ATP luminescence, 48 h; AID 686978, 2013; Potency, µM (highest dose often 46.2 µM), without a hit: at the highest dose activity change, negative = growth inhibition, hits mostly inhibitors; note: potency is the fitted concentration of half-maximal effect; nearly all actives have a fitted effect of over 55% in size
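Readout: luminescence from CellTiter-Glo after 30 min in the dark at RT. Cells: DT40 Tdp1-/- with stable hTDP1, 400/well. Exposure: compounds alone, ≥48 hr, 37 °C.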
IL1B secr inh: qHTS for Inhibitors of Inflammasome Signaling: IL-1-beta AlphaLISA Primary Screen. AID 743279, 2014. THP-1 LPS/ATP IL-1B secretion, AlphaLISA, 16 h; hits give low values. actives 4.7% (n = 360,000). activity change, % at 57.5 µM; in the data active = activity change below about -50%; inconclusive = mostly about -30% to -49%
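THP-1 cells pretreated 1 hr with compounds (up to 57.5 uM final), then stimulated with LPS (250 ng/mL final) plus ATP (1.25 mM final); secreted IL-1B measured by AlphaLISA after 16 hr, decreased signal indicating inhibition.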
HT1080 IDH1KD tx: qHTS for induction of synthetic lethality in tumor cells producing 2HG: qHTS for the HT-1080-IDH1KD cell line | HT-1080 IDH1 knockdown viability, ATP luminescence, 48 h | Potency, µM (titrated, usually from 46.1 µM), for the others: top-dose activity, negative = toxicity, most hits filed as cytotoxic | actives 2% (n = 360,000) | AID 686971, 2013;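 note: potency is the fitted concentration of half-maximal effect; 0% = DMSO wells and -100% = cell-free medium wells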
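Assay cells: HT-1080 with IDH1 knockdown, 750 per well, RPMI/5% FBS. Exposure: 48 h at 37 °C following 2 h pre-incubation. Read: CellTiter-Glo luminescence; fitted concentration-response, curve class assigned.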
TDP1 cell CPT: qHTS for Inhibitors of human tyrosyl-DNA phosphodiesterase 1 (TDP1): qHTS in cells in presence of CPT. Potency, µM (top dose mostly 46.2 µM), for the others: at the top dose activity change, negative = growth inhibition, usual class: inhibitors. actives 12% (n = 420,000). chicken DT40 Tdp1-/-;hTDP1 cells + 20 nM CPT, ATP luminescence, 48 h; note: potency is the fitted concentration of half-maximal effect; nearly all actives have a fitted effect of over 55% in size
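Cell growth measured by CellTiter-Glo luminescence after a minimum 48 h, 37 C compound exposure with 20 nM CPT in Tdp1-knockout DT40 cells stably expressing hTDP1, seeded 400/well; qHTS titration format.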
* marks the source's active call; other numbers are inactive results; u = inconclusive; x = no result shown; ! = not confirmed by another sample; [ ] = another dose, or the depositor's remark. Unless noted, calls come from the whole dose curve; as a rule, active = well fitted curve in the direction sought with a large enough effect; inconclusive = small, poorly fitted or top-dose-only effect, or another doubt; inactive = no such curve, though single readings can be large; an effect the other way counts as inactive or inconclusive. Unless noted, % is set by controls: 0 for no effect and ±100 for the full control effect.

SMILES	HT1080-NT tox	DT40 TDP1 no CPT	IL1B secr inh	HT1080 IDH1KD tx	TDP1 cell CPT
COc1ccc(CCC(=O)NNC(=S)NCc2ccc(F)cc2)cc1	4%	u	-3	6%	-30%
CCOC(=O)[C@H]1[C@H]2COc3ccc(OC)cc3[C@@H]2N2C(=O)[C@H](C)NC(=O)[C@@]12C	3%	10%	0	15%	-12%
CCOc1ccc(NS(=O)(=O)c2ccc3[nH]cc(C(=O)N(C)C4CCCCC4)c(=O)c3c2)cc1	x	-8%	x	x	4%
O=C(N/N=C/c1c(O)ccc2ccccc12)c1[nH]ncc1Br	u	4.6µM*	99	u	2.6µM*
CCN(CC)S(=O)(=O)c1ccc(N2CCOCC2)c(NC(=O)c2ccc(=O)[nH]c2)c1	1%	3%	-12	-2%	8%
Cc1ccc(NS(=O)(=O)c2c(C)nc3sccn3c2=O)cc1	0%	-27%	16	-8%	u
C=CCSc1nc2sc3c(c2c(=O)n1CC)CCc1ccccc1-3	15%	u	-17	13%	10µM*
CCOc1ccc(N2CC(O)(c3cccs3)[N+]3=C2CCCC3)cc1 (stereo unspecified)	-4%	u	-15	-11%	u
C#CC1(O)CCCC2C3CCC4CC(OC(C)=O)CCC4(C)C3C(=O)CC21C (stereo unspecified)	-22%	21µM*	3	-16%	23µM*
CC(C)(C)c1nc(SCC(=O)N2CCCC2)c2ccccc2n1	1%	16µM*	-18	-1%	21µM*
COCCCNC(=O)Cn1c(=O)nc(-c2ccccc2)c2ccccc21	x	-4%	x	x	9%
O=C1NC[C@@H](CCCCN2C[C@H](Cc3ccc(O)cc3)N(CCC3CCCCC3)C(=O)C2=O)N(CCC2CCCCC2)C1=O	u	-19%	-26	u	10%
O=C(Nc1ccc(NC(=O)c2cc3ccccc3o2)cc1)c1ccco1	u	u	1	-29%	u
Cc1cc(C(=O)O)ccc1-n1c(C)cc(/C=C(/C#N)C(=O)Nc2ccccc2)c1C	-8%	-34%	-66*	-18%	-27%
c1csc(C2=Nn3c(nnc3-c3ccncc3)SC2)c1	0%	15µM*	-75*	-15%	15µM*
Cc1nc([N+](=O)[O-])cn1CC(O)c1ccc2c(c1)OCCCO2 (stereo unspecified)	x	-4%	x	x	1%
O=C(NC1CCCC1)C1C(c2ccc(C(F)(F)F)cc2)=Nc2ccccc2N1C(=O)c1ccco1 (stereo unspecified)	u	u	9	u	16µM*
C[n+]1c(-c2ccccc2)sc([S-])c1-c1ccccc1	-10%	9.2µM*	7	-13%	23µM*
CCCn1ncc2c(Nc3ccc(C)c(C)c3)ncnc21	2%	u	-64*	-1%	u
O=C(C[C@H]1C/C=C\C[C@@H](Cc2ccc(F)cc2)C(=O)OC[C@H]2CCCN2C1=O)N[C@@H](CO)Cc1ccccc1	0%	u	-16	-3%	u
Cc1ccc2nc(NC3=NCN(Cc4cccnc4)CN3)nc(C)c2c1	0%	-4%	-3	-23%	-12%
CCC(C)Oc1ccc(C(=O)Nc2ccc(CN3CCOCC3)cc2)cc1 (stereo unspecified)	u	15µM*	u	-30%	21µM*
C=C1CCN([C@@H](C)C(=O)NCc2ccc(Cl)cc2)S(=O)(=O)c2ccccc21	-4%	u	21	-17%	u
COCCNC(=O)C1(C)CCCN(Cc2ccccc2N(C)C)C1 (stereo unspecified)	21%	-4%	12	8%	-14%
Cc1ccc2c(c1)c1c(c(=O)n(-c3ccccc3C)c(=O)n1Cc1ccccc1F)n2C	x	5.8µM*	x	x	15µM*
SMILES	HT1080-NT tox	DT40 TDP1 no CPT	IL1B secr inh	HT1080 IDH1KD tx	TDP1 cell CPT
Cc1ccc(Cl)c(NC(=O)CSc2cccc[n+]2[O-])c1Cl	8%	-3%	-8	5%	-2%
CN(CCc1ccccc1)C(=O)c1ccc(NC(=O)Cc2cccc(NC(=O)C3CCN(C(=O)C4CCCC4)CC3)c2)cc1	-6%	9.2µM*	22	-10%	u
Cc1cccc(C(=O)OCC(=O)NC(=O)NC2CCCCC2)c1	8%	-20%	-18	11%	u
CCc1cc(/C(Cc2ccccn2)=N\O)c(O)cc1O	u	-29%	-6	13µM*	u
O=C(/C=C/c1c(F)cccc1Cl)Nc1ncccn1	12%	0%	-8	10%	1%
Cc1cc(C)c2c(n1)nn1c(C)c(CCC(=O)NCc3ccco3)c(C)nc21	0%	-9%	-21	5%	-29%
COc1ccccc1-c1cccc([C@@H]2C[C@H]3[C@H](CON3C)CN2Cc2cc(Cl)cc(Cl)c2)c1	-4%	u	1	-1%	u
Cc1ccc(CN2CCC[C@]3(N[C@H](c4ccc(C(F)(F)F)cc4)[C@@H]4C(=O)N(Cc5ccccc5)C(=O)[C@@H]43)C2=O)cc1	-13%	21µM*	-14	-23%	21µM*
CCOC(=O)c1c(NC(=O)C(NCCN(C)C)c2ccccc2)sc2c1CCCC2 (stereo unspecified)	u	2.1µM*	-108*	18µM*	0.65µM*
COc1ccc(NC(=O)c2cccc(S(=O)(=O)Nc3ccc(Br)cc3)c2)cn1	u	23µM*	-80*	u	u
CC(=O)Nc1ccc(NC(=O)C(C)NC(C)c2cccc3ccccc23)cc1 (stereo unspecified)	-22%	-16%	8	-14%	6%
CSCCC(NC(=O)c1ccccc1)C(=O)N/N=C(\C)Cc1ccccc1 (stereo unspecified)	-4%	-4%	-12	1%	-16%
COc1cccc(NC(=O)COc2ccc(Br)c(C)c2)c1	6%	-9%	-3	2%	-4%
COc1ccc(Nc2nnc(-c3ccc(C)cc3)c3ccccc23)cc1C(=O)N1CCCCC1	u	u	-74*	u	u
Cc1ccc2c(CSc3nc4ccccc4c(=O)n3CCCO)cc(=O)oc2c1C	u	23µM*	-4	u	u
COc1ccc(S(=O)(=O)N2CN3CCN(C3)C2)cc1	1%	u	18	0%	u
CN(c1ccccc1)S(=O)(=O)c1cccc(NC(=O)COc2cccc([N+](=O)[O-])c2)c1	1%	23µM*	-12	0%	u
CC(C)CCn1cnc2c(oc3nc4c(cc32)CCCC4)c1=O	3%	21µM*	u	0%	u
CC1CCCN(C(=O)CSCC(=O)N=c2sc3ccccc3n2C)C1 (stereo unspecified)	-1%	u	6	0%	u
